# From PubChem
# Gal4-VP16 FLuc: counter-screen for ROR gamma inhibitors: Gal4-VP16 reporter; Drosophila S2 Gal4-VP16 UAS-luciferase, luminescence, 20 h; Potency, µM (doses to about 53.6 µM), actives largely listed as inhibitors; 3.5% of 310,000 active;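 also: Gal4-VP16 expression switched on by copper sulfate through the metallothionein promoter; nearly all actives have a fitted effect of over 50% in size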
# TSHR antagonist: blocks TSH signaling through the human TSH receptor; P16473; TSHR-expressing cells, TSH-stimulated cAMP HTRF, 2 h; hits give low values; activity change, negative = inhibition, % at 11.5 µM; 0.2% of 330,000 active; AID 504810;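 active = activity change below a set negative limit, meaning inhibition stronger than a set level, cut at about -70% in these data; inconclusive = activity change between two set negative limits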
# Target sequence (P16473 whole entry, looked up): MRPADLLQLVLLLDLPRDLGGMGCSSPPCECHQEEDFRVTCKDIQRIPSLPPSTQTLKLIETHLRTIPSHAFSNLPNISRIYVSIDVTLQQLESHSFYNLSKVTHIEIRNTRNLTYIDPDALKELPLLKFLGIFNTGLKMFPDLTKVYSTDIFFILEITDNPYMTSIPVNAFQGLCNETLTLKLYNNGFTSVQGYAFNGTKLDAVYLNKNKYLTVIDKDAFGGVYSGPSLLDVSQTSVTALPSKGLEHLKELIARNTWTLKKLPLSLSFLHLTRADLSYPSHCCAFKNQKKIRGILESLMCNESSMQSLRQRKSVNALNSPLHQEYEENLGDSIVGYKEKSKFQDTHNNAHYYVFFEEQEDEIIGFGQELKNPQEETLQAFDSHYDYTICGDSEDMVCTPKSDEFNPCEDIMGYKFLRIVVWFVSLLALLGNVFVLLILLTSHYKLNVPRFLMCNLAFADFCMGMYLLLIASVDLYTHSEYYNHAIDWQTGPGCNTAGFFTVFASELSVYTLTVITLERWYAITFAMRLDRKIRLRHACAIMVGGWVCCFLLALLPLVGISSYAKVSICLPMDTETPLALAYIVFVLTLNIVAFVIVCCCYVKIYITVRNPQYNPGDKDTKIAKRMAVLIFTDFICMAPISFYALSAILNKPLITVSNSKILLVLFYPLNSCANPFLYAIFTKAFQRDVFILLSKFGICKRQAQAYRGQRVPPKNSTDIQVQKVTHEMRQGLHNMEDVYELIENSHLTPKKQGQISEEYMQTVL
#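 Cell-based HTRF cAMP assay; TSHR cells + compound, TSH EC80 (4nM final), 2 h, 37 deg C. Lysis with anti-cAMP cryptate and cAMP-d2, 30 min RT, read 665/620 nm.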
# ELG1 DNA repair: blocks ELG1-dependent DNA repair in HEK293T cells | Potency, µM (doses to about 46.1 µM), most hits filed as inhibitors | HEK293T ELG1-luciferase reporter, luminescence, 16 h; DNA damage induced by 5-fluorouridine | 2.3% of 330,000 active; also: nearly all actives have a fitted effect of over 55% in size
#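 5-Fluorouridine DNA damage + compound/DMSO, 2,000 cells/well, 16 h, 37 °C/5% CO2. ONE-Glo, 30 min RT, luminescence. Readout = decrease in reporter signal.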
# Coupling enz: counter-screen for Giardia aldolase inhibitors: coupling enzyme system; coupling enzyme system counterscreen, AmpLite Red fluorescence; activity change, negative = inhibition, % at 58.2 µM, hits read low; 0.67% of 290,000 active; AID 2472; in the data active = activity change below about -30%
#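 Fluorescence at 525 nm excitation and 598 nm emission measured inhibition of the coupled detection system without aldolase. Compounds (at 57.5 uM final) were preincubated 10 min at room temperature with coupling enzyme reagent before a 20 min substrate/AmpLite Red step.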
# RORg inh: blocks mouse ROR gamma transcriptional activity | P51450 | Drosophila S2 Gal4-RORgamma UAS-luciferase reporter, 20 h | Potency, µM (series often up to 53.6 µM), hits mostly inhibitors | 5.4% of 310,000 active | AID 2551; also: nearly all actives have a fitted effect of over 60% in size
#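 A Gal4/UAS one-hybrid system in insect cells: metallothionein-promoter Gal4–ROR gamma fusion plus Photinus luciferase reporter. Copper sulfate 700 uM final, 20 hr ambient incubation, luminescent detection after 10 min with reagent.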
# Numbers stand for hits; i = inactive; ? = inconclusive; nt = no result given; ! = not active in a repeat; [ ] = remark or other dose. Only some compounds are listed: those with a hit (about 8% of all), similar ones and a draw of the others. Unless noted, calls follow the shape of the dose curve; as a rule, active = well fitted curve in the direction sought with a large enough effect; inconclusive = small, poorly fitted or top-dose-only effect, or another doubt; inactive = no such curve, though single readings can be large; an effect the other way counts as inactive or inconclusive.
SMILES,Gal4-VP16 FLuc,TSHR antagonist,ELG1 DNA repair,Coupling enz,RORg inh
COC/C=C/C1=CC2=CC(=O)C(C)(OC(=O)c3cnc4ccccc4n3)C(=O)C2=CN1CCCCO (stereo unspecified),i,i,i,-32!,i
COC(=O)c1cc(O)cc(OC)c1C(=O)c1c(O)cc(C)cc1O,?,i,i,i,i
O=C(c1ccco1)N1CCN(Cc2nc3ccc([N+](=O)[O-])cc3c(=O)n2-c2ccccc2F)CC1,i,i,23µM,i,i
O=C(CCCn1c(=S)[nH]c2cc3c(cc2c1=O)OCO3)N1CCc2ccccc2C1,?,i,?,i,12.6µM
CNC(=S)NNC(=O)c1oc2nc(-c3ccccc3)cc(C)c2c1N,i,i,i,i,i
Cc1ccccc1-c1cc(C(=O)NCc2ccc3c(c2)OCO3)n(CC2CC(c3cccnc3)=NO2)n1 (stereo unspecified),nt,i,?,nt,nt
Cc1cccc(C)c1NC(=O)COC(=O)C1Cc2ccccc2CN1C(=O)c1ccccc1 (stereo unspecified),i,i,i,i,i
CCOC(=O)Cn1nnnc1CN(Cc1ccc(OC)cc1)Cc1cc2cc(CC)ccc2[nH]c1=O,i,i,?,i,i
Cc1ccc(C)c(N2CN(CCC3=CCCCC3)CNC2=S)c1,4.47µM,i,i,i,3.16µM
Cc1ccc(-c2cc(-c3ccco3)c3c(N)c(C(=O)NN)oc3n2)cc1,i,i,13µM,i,i
CC(C)CNC(=O)c1cccc(NC(=O)COc2ccc([N+](=O)[O-])cc2)c1,i,i,21µM,i,?
COCC(=O)N(CCc1ccc(OC)c(OC)c1)Cc1cc2cc(C)ccc2nc1Cl,i[10 µM],i,16µM,i,i
C[C@@H](OC(=O)c1[nH]cnc1C(=O)NCc1ccc(CNC(=O)OC(C)(C)C)cc1)c1ccccc1,nt,i,13µM,nt,nt
Cc1ccc(/C=N/Nc2cc(C)nc(N3CCOCC3)n2)cc1,i,i,?,i,i
COCCN=c1scc(-c2cc(OC)c(OC)c(OC)c2)n1/N=C/c1c(C)[nH]c2ccccc12,i,i,7.3µM,i,i
Cc1cc(C(=O)CN2C(=O)c3ccccc3S2(=O)=O)c(C)n1C(C)C,nt,i,?,nt,nt
C=CCn1c(SCc2ccccc2Cl)nnc1-c1sc2nc(C)cc(C)c2c1N,i,i,21µM,i,i
COc1cccc(/C=N/NC(=O)c2oc3nc(-c4ccccc4)cc(-c4ccco4)c3c2N)c1,i,i,16µM,i,i
Cc1ccc(C)c(Oc2cc(NC(=O)CCCn3nc(C)c([N+](=O)[O-])c3C)cc([N+](=O)[O-])c2)c1,i,?,?,i,?
Nc1ccc(CCn2ccnc2)cc1,i,i,i,i,i
Cc1c(C(=O)NC2CCCCC2)sc2nc3ccc(N)cc3n12,i,nt,nt,i,?
Cc1ccsc1C(=O)N1CCCC(CO)(Cc2ccccc2)C1 (stereo unspecified),i,i,i,i,?
O=C(C1CCC(CNc2nc(=S)[nH]c3ccccc23)CC1)N1CCN(c2ccc(F)cc2)CC1 (stereo unspecified),i,i,23µM,i,?
CSc1nc(N2CCN(C)CC2)c2c(c1C#N)CC(C)(C)OC2,i,i,8.2µM,i,i
O=C1CC(SCc2nc3ccccc3[nH]2)C(=O)N1c1cccc(Cl)c1 (stereo unspecified),13µM,i,i,i,10µM
SMILES,Gal4-VP16 FLuc,TSHR antagonist,ELG1 DNA repair,Coupling enz,RORg inh
O=C(Oc1cccc2ccccc12)c1ccco1,i,i,i,i,i
C=CCn1c(=O)n(C2OC(CO)C(O)C2O)c2nc(N)[nH]c(=O)c21 (stereo unspecified),i,nt,nt,i,i
COc1cc(/C=N/NC(=O)c2ccncc2)ccc1OCC(=O)Nc1ccc(C)c(C)c1,i,i,?,i,i
Cc1cccc(NC(=S)NNC(=O)c2cc3c(s2)CCC(C)C3)c1C (stereo unspecified),?,i,i,i,18µM
CO[C@@H]1COC(=O)C/C=C\[C@H](C)COC(=O)[C@H](Cc2ccccc2)NC(=O)C/C=C\[C@H]1C,i[10 µM],nt,nt,i,i[10 µM]
Cc1ccc(C)c(OCc2cc(C(=O)N(C)Cc3nccn3C)no2)c1,i,i,i,nt,i
CN(CC(=O)Nc1ccc(Cl)c(S(=O)(=O)N2CCOCC2)c1)C(=O)c1cccs1,nt,i,i,nt,nt
COc1ccccc1NC(=S)N(CCCN1CCOCC1)Cc1cn(C)c2ccccc12,i,i,i,i,?
N#Cc1ccc(NC(=O)COC(=O)C2Cc3ccccc3CN2C(=O)c2ccccc2)cc1 (stereo unspecified),i,i,10.3µM,i,i
O=C(N/N=C/c1ccco1)c1cc(C2CC2)nc2ccccc12,i,i,i,i,i
CCN(CC(=O)NC(=O)NCc1ccco1)Cc1ccccc1,nt,i,i,nt,nt
C/C(=N\NC(=O)CCC(=O)NCc1ccccc1)c1ccc([N+](=O)[O-])cc1,nt,i,i,nt,nt
C=CCOc1ccccc1C(=O)/C=C1/C(=O)Nc2ccccc21,13µM,i,i,i,5.6µM
CCOC(=O)c1[nH]c2cc3c(cc2c1NC(=O)CN1CCC2(CC1)OCCO2)OCO3,i,i,?,i,i
Clc1ccccc1-c1nnc2sc(CCc3ccccc3)nn12,?,i,i,i,?
N[C@H]1CCN(O)C1=O,i,nt,nt,i,i
c1ccc(C(OC2CCCN(CCc3ccc4c(c3)OCO4)C2)c2ccccc2)cc1 (stereo unspecified),i,nt,nt,i,i
CCOC(=O)Cc1csc(N/N=C/c2ccccc2)n1,i,i,?,i,16µM
S=C(c1cn(Cc2ccc(Br)cc2)c2ccccc12)N1CCOCC1,?,i,i,i,14.1µM
C=CCc1ccc(O)c(-c2ccc(O)c(CC=C)c2)c1,22.4µM,i,i,i,?
CCOC(=O)C1(CCc2ccccc2)CCN(Cc2ccccn2)CC1,11µM,i,i,i,5µM
O=C(COc1cccc2c1CCN(Cc1ccc(Cl)cc1)C2=O)N1CCOCC1,i,i,11.6µM,i,i
COc1cccc(/C=N/NC(=O)COc2cccc3cccnc23)c1O,12.6µM,i,?,i,2.24µM
CN(C)c1cc[n+](CC(=O)c2ccc(Br)cc2)cc1,i,i,9.2µM,i,i
CN(C)C(=O)[C@]1(C)C[C@H]1[C@H](NC(=O)CNC(=O)[C@@H]1CCCN1C(=O)[C@]1(C)C[C@H]1[C@H](NC(=O)OCc1ccccc1)c1ccccc1)c1ccccc1,i,nt,nt,i,i
SMILES,Gal4-VP16 FLuc,TSHR antagonist,ELG1 DNA repair,Coupling enz,RORg inh
CCNC(=S)N/N=C/c1ccc(OCC(=O)Nc2ccc(C)cc2)cc1,?,i,?,i,18µM
C/C(=N\NC(N)=S)C1=CCC2C3CC[C@H]4CC(O)CC[C@]4(C)C3CC[C@]12C (stereo partly specified),?,i,i,i,2.51µM
COc1ccc2cc(CN(CCc3ccccc3)Cc3nnnn3CC3CCCO3)c(=O)[nH]c2c1 (stereo unspecified),i,i,?,i,i
O=C(Nc1ccccc1Cl)c1ccc(=O)[nH]n1,i,i,i,i,i
O=C(COc1ccc(C(=O)O)cc1)Nc1cccc(C(F)(F)F)c1,i,i,i,i,?
O=C1c2cccc(OCC(=O)N3CCCc4ccccc43)c2CCN1Cc1ccc(F)cc1,i,i,23.1µM,i,?
NC(=O)c1ccc(-n2nnnc2SCC(=O)Nc2ccccc2)cc1,i,i,i,i,i[1.91 µM]
CN1CCCC1CCNc1ccc2oc3ccccc3c(=O)c2c1 (stereo unspecified),?,i,?,i,8.9µM
CC/C(CC(=O)C(F)(F)F)=N\NC(=O)/C(C#N)=C/N(C)C,?,i,i,i,7.1µM
O=C(COC(=O)c1ccc(O)cc1)Nc1ccc(S(=O)(=O)N2CCOCC2)cc1,nt,i,i,nt,nt
